Test results from PubChem BioAssay (Tox21).
Records with an inconclusive call do not appear. Active and inactive are the calls of the source. Unless noted, the call rests on the fitted dose curve; in most records, active means well fitted curve in the direction sought with a large enough effect in the repeat runs; inconclusive means weak or mixed curves; inactive means no such curve, though single readings can be large; an effect the other way counts as inactive or inconclusive.

Legend:
[1] = qHTS assay for small molecule agonists of the p53 signaling pathway - cell viability (AID 651633; calls by dose curve;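 further: p53RE-bla HCT reporter cells with a stable beta-lactamase p53 reporter; series mostly up to about 83 µM; nearly all actives have a fitted effect of over 30% in size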)
In short: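 Viability counter-read: CellTiter-Glo luminescence (30 min, room temperature) in the same p53RE-bla plates. These plates had been exposed to compounds for 16 h at 37 C.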

[2] = qHTS assay for small molecules that induce genotoxicity in human embryonic kidney cells expressing luciferase-tagged ATAD5 - cell viability (AID 651634; calls by dose curve; further: nearly all actives have a fitted effect of over 25% in size)
In short: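 Here HEK293T cells with the ATAD5 luciferase reporter are incubated with test compounds for 15.5 hr, and cytotoxicity is then gauged by measuring protease activity in live cells using fluorescence.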

[3] = qHTS assay for small molecule disruptors of the mitochondrial membrane potential - cell viability (AID 720634; calls by dose curve;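 further: human HepG2 liver cancer cells; series mostly up to about 83 µM; nearly all actives have a fitted effect of over 20% in size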)
In short: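 Viability of HepG2 cells is scored from ATP content by luminescence; cells are exposed to compound for 1 hr at 37 C and 5% CO2, then dosed with m-MPI dye before the CellTiter-Glo reagent.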

[4] = qHTS assay for small molecule disruptors of the mitochondrial membrane potential (AID 720635); further: potency means the concentration at half of the fitted maximal effect
In short: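 Mitochondrial membrane potential tracked with Mito-MPS dye, red aggregates (ex 540/em 590 nm) against green monomers (ex 490/em 535 nm). Compound treatment 1 hr at 37C, dye 30 min in HepG2.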

[5] = qHTS assay to test for compound auto fluorescence at 590 nm (red) in HepG2 cells (AID 720674)
In short: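 Red autofluorescence (Ex/Em 540/590 nm, Rose Bengal sodium equivalents) was measured in HepG2 cells, 2,000 per well in MEM plus 10% FBS, plated overnight at 37 C. Readings were taken 1 hr after adding 23 nL compound or DMSO, at 37 C and 5% CO2.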

[6] = qHTS assay to test for compound auto fluorescence at 535 nm (green) in HepG2 cells (AID 720675)
[7] = qHTS assay to test for compound auto fluorescence at 460 nm (blue) in HEK293 cells (AID 720678)
In short: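 Triamterene serves as the blue fluorophore standard. Compound signal at 405/460 nm is read in HEK293 wells (2,000 cells, 10% dialyzed FBS) after overnight treatment at 37C.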

[8] = qHTS assay to test for compound auto fluorescence at 590 nm (red) in HEK293 cells (AID 720679)
In short: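 We plated HEK293 cells in 10% dialyzed FBS medium, let them adhere for 4-5 hr, then added 23 nL compound. Overnight at 37C and 5% CO2 preceded fluorescence measurement at 540/590nm.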

[9] = qHTS assay for small molecules that induce genotoxicity in human embryonic kidney cells expressing luciferase-tagged ATAD5 (AID 651632); further: nearly all actives have a fitted effect of over 15% in size
In short: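 DMSO vehicle served as the control. HEK293T reporter cells, 16 hr at 37C, then 30 min Amplite at room temperature; ATAD5 induction is measured as luciferase activity.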
On the % scale 0 is the no-effect control and ±100 the full control effect.

CC(C)(C)C(=O)CCc1ccc(Cl)cc1
inactive: outcome [1] | outcome [2] | outcome [3] | Potency [4] | outcome [5] | outcome [6] | outcome [7] | outcome [8]

NNC(=O)CCCCC(=O)NN
inactive: Potency [9] | outcome [1] | outcome [2] | outcome [3] | outcome [5] | outcome [6] | outcome [7] | outcome [8]

CN(C)c1ccncc1
inactive: outcome [1] | outcome [3] | Potency [4] | outcome [5] | outcome [6] | outcome [7] | outcome [8]

CC1(C)S[C@@H]2[C@H](NC(=O)Cc3ccccc3)C(=O)N2[C@H]1C(=O)O (tested in a mixture with another compound)
inactive: Potency [9] | outcome [1] | outcome [3] | outcome [5] | outcome [6] | outcome [7] | outcome [8]

Nc1nc(Cl)cc(Cl)n1
inactive: Potency [9] | outcome [2] | outcome [3] | Potency [4] | outcome [5] | outcome [6] | outcome [7] | outcome [8]

N#CC1(N)CCCCC1
inactive: Potency [9] | outcome [5] | outcome [6] | outcome [7] | outcome [8]

CC(=O)OC/C=C(/C)CCC=C(C)C
inactive: outcome [1] | outcome [2] | Potency [4] | outcome [5] | outcome [6] | outcome [7] | outcome [8]

CC(=O)Nc1ccc(OCCOCCOc2ccc(NC(C)=O)cc2)cc1
inactive: Potency [9] | outcome [2] | outcome [3] | Potency [4] | outcome [5] | outcome [6] | outcome [7] | outcome [8]

C[Si](C)(C)O[Si](O)(O)O
inactive: Potency [9] | outcome [1] | outcome [2] | outcome [3] | outcome [6] | outcome [7] | outcome [8]

CC/C=C\CCCCCCCCCCOC(C)=O
inactive: outcome [3] | Potency [4] | outcome [5] | outcome [6] | outcome [7] | outcome [8]

C=CCON/C(CCC)=C1\C(=O)CC(C)(C)C(C(=O)OC)=C1O
inactive: Potency [9] | outcome [1] | outcome [2] | outcome [3] | outcome [6] | outcome [7] | outcome [8]

CCCCN1C(=O)c2ccccc2C1=O
inactive: Potency [9] | outcome [1] | outcome [3] | outcome [5] | outcome [6] | outcome [7] | outcome [8]

C=CCN(CC=C)CC=C
inactive: Potency [9] | outcome [1] | outcome [2] | outcome [3] | outcome [5] | outcome [6] | outcome [7] | outcome [8]

CCCCNCC
inactive: outcome [1] | Potency [4] | outcome [5] | outcome [6] | outcome [7] | outcome [8]

N=C(N)S(=O)O
inactive: outcome [3] | Potency [4] | outcome [5] | outcome [6] | outcome [7] | outcome [8]

CCC(C)c1nccnc1OC (configuration not stated)
inactive: Potency [9] | outcome [2] | outcome [3] | Potency [4] | outcome [5] | outcome [6] | outcome [7] | outcome [8]

O=C1CC2(CCCC2)CC(=O)N1CCNCC1COc2ccccc2O1 (configuration not stated)
inactive: Potency [9] | outcome [2] | outcome [3] | outcome [5] | outcome [6] | outcome [7] | outcome [8]

CC(C)C(C)C
inactive: Potency [9] | outcome [1] | outcome [2] | outcome [6] | outcome [7] | outcome [8]

CCCCCCCCCCCCCCBr
inactive: outcome [1] | outcome [2] | outcome [3] | Potency [4] | outcome [5] | outcome [6] | outcome [7] | outcome [8]

O=C(CCBr)N1CCN(C(=O)CCBr)CC1
inactive: Potency [9] | outcome [1] | outcome [5] | outcome [6] | outcome [7] | outcome [8]

CCC(=O)OCCOc1ccccc1
inactive: Potency [9] | outcome [1] | outcome [2] | outcome [3] | outcome [6] | outcome [7] | outcome [8]

CCOc1ccccc1OCCN[C@H](C)Cc1ccc(OC)c(S(N)(=O)=O)c1
inactive: Potency [9] | outcome [1] | outcome [3] | outcome [5] | outcome [6] | outcome [7] | outcome [8]
active: Potency [4] 24.8 µM

CC/C=C/CCCCCCCCCCOC(C)=O
inactive: Potency [9] | outcome [2] | outcome [3] | Potency [4] | outcome [5] | outcome [6] | outcome [7] | outcome [8]

C=CCCCCCCCCCCCCCC
inactive: Potency [9] | outcome [1] | outcome [3] | fluorescence, relative to Rose Bengal [5] -0.0589% [at 18.6 µM] | fluorescence, % of fluorescein control [6] -0.0523% [at 18.6 µM] | fluorescence, % of triamterene [7] 0.0937% [at 18.6 µM] | fluorescence, % of fluorescent control [8] 0.0885% [at 18.6 µM]

CC(C)(C)c1ccc(N)cc1
inactive: Potency [9] | outcome [2] | outcome [3] | Potency [4] | outcome [6] | outcome [7] | outcome [8]

CC(CC(=O)Cl)CC(C)(C)C (configuration not stated)
inactive: outcome [1] | outcome [2] | outcome [3] | Potency [4] | outcome [5] | outcome [6] | outcome [7] | outcome [8]

Cc1ccc(OC(=O)CC(C)C)cc1
inactive: outcome [2] | outcome [3] | Potency [4] | outcome [5] | outcome [6] | outcome [7] | outcome [8]
